{"source": "PubChem BioAssay (NCI)", "note": "Compounds without any hit were thinned out: in the full panel of roughly 83,000, 20% have a hit.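 Results are percent growth after 48 hours of single-concentration exposure. 100 means growth as in untreated cells, lower positive values show inhibition; negative values down to -100 show cell death.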 Active and inactive are the calls of the source. Rule for the calls: active = growth percent below 10; inactive = the rest."}
{"tested_on": "MDA-MB-435 melanoma", "assay": "NCI-60 one-dose screen, 48 h (100 = growth as untreated, 0 = no growth, -100 = all killed)", "details": "10 µM unless noted"}
{"smiles": "Cc1nc2cc(Nc3nc(NCCN)nc(Nc4ccc(F)cc4)n3)ccc2n1Cc1ccccc1", "growth": "80.4% (inactive)"}
{"smiles": "Oc1cccc(Nc2nc(-c3ccccn3)cs2)c1", "growth": "105% (inactive)"}
{"smiles": "COc1ccc(-c2c3c(N)c4c(nc3nc3c2c(C)nn3-c2ccccc2)CCCC4)cc1", "growth": "77.5% (inactive)"}
{"smiles": "O=C1c2cc(S(=O)(=O)O)ccc2C(=O)c2c1cccc2[N+](=O)[O-]", "growth": "105% (inactive)"}
{"smiles": "COc1cc(CNCCN2C(=O)c3ccc4c5c(ccc(c35)C2=O)C(=O)N(CCNCc2cc(OC)c(OC)c(OC)c2)C4=O)cc(OC)c1OC", "growth": "-63.4% (active)"}
{"smiles": "O=C1N/C(=C\\c2ccccc2)c2ncccc21", "growth": "109% (inactive)"}
{"smiles": "COc1cc(C(=O)N(C(C)C)C2CCCCC2)cc(OC)c1OC", "growth": "107% (inactive)"}
{"smiles": "COc1cc(/C=C/C(=O)C(=Cc2ccc(F)c(F)c2)C(=O)/C=C/c2ccc(O)c(OC)c2)ccc1O", "growth": "0.136% (active)"}
{"smiles": "O=C(c1ccc2ncc(-c3nc(NC4CC4)ncc3F)n2c1)N1CCOCC1", "growth": "32% (inactive)"}
{"smiles": "O=C(COc1cccc(/C=C2\\COc3ccccc3C2=O)c1)c1ccccc1", "growth": "43.1% (inactive)"}
{"smiles": "O=c1oc2ccccc2cc1-c1csc(N/N=C/c2cc3ccccc3nc2Cl)n1", "growth": "95.7% (inactive)"}
{"smiles": "COc1cc(-c2nc(Nc3nc4ccccc4[nH]3)nc(N)c2C#N)cc(OC)c1OC", "growth": "14.5% (inactive)"}
{"smiles": "CSc1ccc(OC(C)=O)cc1C", "growth": "91.3% (inactive)"}
{"smiles": "COCCOC1=C(Cl)C(=O)c2ccccc2C1=O", "growth": "4.68% (active)"}
{"smiles": "CCN(CC)CCCNc1ccc(C)c2sc3ccccc3c(=O)c12", "growth": "-85.7% (active)"}
{"smiles": "CC[Si](CC)(CC)OC1[C@@H](O[Si](CC)(CC)CC)[C@@H](CNC(=O)NC)O[C@H]1n1cnc2c(NC(=O)Nc3ccccc3)ncnc21", "note": "(stereo not given in full)", "growth": "65.5% (inactive)"}
{"smiles": "CCC(C)[C@H]1O[C@]2(CC[C@@H]1C)C[C@@H]1C[C@@H](C/C=C(\\C)[C@@H](OC3C[C@H](OC)C(O[C@H]4C[C@H](OC)[C@@H](O)[C@H](C)O4)[C@H](C)O3)[C@@H](C)/C=C/C=C3\\CO[C@@H]4[C@H](O)C(C)=C[C@@H](C(=O)O1)[C@]34O)O2", "note": "(stereo not given in full)", "growth": "3.2% (active)"}
{"smiles": "COC1(OC)C2(Cl)C=C(c3ccccc3)C1(Cl)C(Cl)=C2Cl", "note": "(stereo not given)", "growth": "95.7% (inactive)"}
{"smiles": "CSc1nnc(-c2sc3nnc(-c4ccccc4)c(-c4ccccc4)c3c2O)o1", "growth": "88.4% (inactive)"}
{"smiles": "COc1ccc(OC)c2ncccc12", "growth": "105% (inactive)"}
{"smiles": "O=c1nc(NO)[nH]c(=O)n1Cc1ccccc1", "growth": "101% (inactive)"}
{"smiles": "Cc1nn2c(-c3nc4ccc(Cl)cc4[nH]3)c(-c3ccc(F)cc3)nc2s1", "growth": "99.7% (inactive)"}
{"smiles": "O=C1/C(=C/c2ccc(F)cc2)CN(Cc2cn(CCNc3ccnc4cc(Cl)ccc34)nn2)C/C1=C\\c1ccc(F)cc1", "growth": "-86.5% (active)"}
{"smiles": "CCCN1CCN(c2ccc3nc(-c4ccc5nc(-c6ccc(C(F)(F)F)cc6)[nH]c5c4)[nH]c3c2)CC1", "growth": "-89% (active)"}
{"smiles": "Cc1nc2cc(Nc3nc(Nc4ccc(F)cc4)nc(-c4cccs4)n3)ccc2n1Cc1ccccc1", "growth": "43.8% (inactive)"}
{"smiles": "Cc1ccc(N=c2nc3sc4c(C)ccc(C)c4n3c(N)c2C#N)cc1", "growth": "110% (inactive)"}
{"smiles": "CCC12CCC3c4ccc(O)cc4CCC3C1CC(O)C2O", "note": "(stereo not given)", "growth": "-2.42% (active)"}
{"smiles": "Clc1ccccc1Nc1ccc2nnc(-c3ccncc3)n2n1", "growth": "98% (inactive)"}
{"smiles": "Cc1ccc2nc(NC(=O)CSC(=S)N3CCN(C)CC3)sc2c1", "growth": "101% (inactive)"}
{"smiles": "COc1ccc(Sc2ccc3[nH]c(=O)nc(N)c3c2)cc1", "growth": "99.8% (inactive)"}
{"smiles": "CN1CCc2c(c3ccccc3c3ccccc23)C1", "growth": "51.4% (inactive)"}
{"smiles": "CN1CCN(C(=O)OCCOCCOC(=O)N2CCN(C)CC2)CC1", "growth": "98.9% (inactive)"}
{"smiles": "CC1SC(c2ccc(Cl)cc2)N(CCc2cccs2)C1=O", "note": "(stereo not given)", "growth": "-37.4% (active)"}
{"smiles": "NS(=O)(=O)c1cc(Br)c2c(c1)S(=O)(=O)NCN2", "growth": "105% (inactive)"}
{"smiles": "O=C1C(OCCOc2ccccc2)=C(OCCOc2ccccc2)C(=O)c2ccccc21", "growth": "75.8% (inactive)"}
